High-throughput results (PubChem)
The sample as a whole holds a higher share of hits than the screen did.
Pf Dd2 inh = Plasmodium falciparum Dd2 growth inhibition; P. falciparum Dd2 growth, SYBR Green, 72 h; Potency, µM (top dose mostly 28.9 µM), without a hit: at the highest dose activity, negative = inhibition, hits mostly inhibitors; 4.3% of 120,000 active; active = well fitted inhibition curve with a large enough effect;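 note: plate controls were DMSO vehicle for no effect and reference drug for full effect; nearly all actives have a fitted effect of over 65% in size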
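Readout: SYBR Green fluorescence, 485 nm excitation, 535 nm emission, after ~16 h lysis at 37C. Before that, Dd2-infected red cells (2.5% hematocrit) grew 72 h with compound, 29 uM top final concentration.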
Starred values were filed as active, the others as inactive; [ ] = dose if it differs, or a comment. Potency is the fitted concentration of half-maximal effect.

How did CC(c1nc(-c2ccc(Cl)cc2)nn1CC(=O)O)N1CCCC1=O (stereo not given) do in these assays?
Pf Dd2 inh: 0%

What do the screens show for `COc1ccc(CN2CCc3nc(N4CCN(c5ccc(F)cc5)CC4)ncc3C2)c(OC)c1OC`?
Pf Dd2 inh: 11µM*

What do the screens show for `COCCN1CCCC2(CCN(Cc3cc(-c4ccccc4)no3)C2)C1=O` (stereo not given)?
Pf Dd2 inh: -11%

How did Cc1ccc(NC(=O)Cn2ccn3nc(-c4ccccc4)c(CO)c3c2=O)cc1Cl do in these assays?
Pf Dd2 inh: 3%

What do the screens show for `CN(C)c1nc2c(c(=O)[nH]1)CCN(Cc1ccccc1Cl)CC2`?
Pf Dd2 inh: -20%[5.79 µM]

Results for CN1CCN(C(=O)CN2CC3CC(C2)[C@H]2CCCC(=O)N2C3)CC1 (stereo not given in full) ?
Pf Dd2 inh: -4%

How did CCN(CC)S(=O)(=O)c1ccc2c(c1)N(CC(=O)Nc1ccc(F)cc1)C(=O)CO2 do in these assays?
Pf Dd2 inh: 19%

What do the screens show for `Cc1ccccc1-c1nccc2c(=O)cc(-c3ccncc3)oc12`?
Pf Dd2 inh: -19%[44.1 µM]

What do the screens show for `CC1=C(C(=O)OC(C)C)C(c2ccc([N+](=O)[O-])cc2)N2C(CC(=O)N3CCCC3)=CSC2=N1` (stereo not given)?
Pf Dd2 inh: 2.8µM*

What do the screens show for `Cc1cc(C)c(NC(=O)CSc2nc(-c3ccc(F)cc3)nc3c2Cc2c(CO)cnc(C)c2O3)c(C)c1`?
Pf Dd2 inh: 11%

How did CCN(CC)C(=O)c1sc2c(c1C)c(=O)n(Cc1ccccc1)c(=O)n2Cc1c(C)cc(C)cc1C do in these assays?
Pf Dd2 inh: 10µM*

What do the screens show for `CC(NC(=O)CN1C(=O)COc2ccc(C(=O)COc3ccc(F)cc3F)cc21)c1ccccc1` (stereo not given)?
Pf Dd2 inh: inactive

How did CC1CCC2(CC1)NC(=O)N(CC(=O)Nc1ccc(Br)cc1F)C2=O (stereo not given) do in these assays?
Pf Dd2 inh: 49%

What do the screens show for `Cc1nn(-c2ccccn2)c(C)c1[C@@H]1C=C[C@@H](NC(=O)CCCC(=O)O)C1`?
Pf Dd2 inh: 22%[44.1 µM]

Results for Cc1cccc(Cn2c(CN3CCC(C(=O)NCc4cccnc4)CC3)cc3ccccc32)c1 ?
Pf Dd2 inh: inactive

How did CC(C)Cc1cc(C[C@@H]2C[C@H](NC3CCOCC3)C2(C)C)no1 do in these assays?
Pf Dd2 inh: inactive

How did O=C1CCN(C(=O)C2(c3ccccc3)CC2)CCCC(C(=O)NCc2ccccc2)CCN1 (stereo not given) do in these assays?
Pf Dd2 inh: 0.4µM*

Results for O=C(NC1CCN(c2cc(-c3ccc(F)cc3)[nH]n2)C1)c1ccccc1 (stereo not given) ?
Pf Dd2 inh: -9%

How did CCNC(=O)N[C@H]1[C@H](O)[C@H](O)C[C@@H]1c1ccncc1 do in these assays?
Pf Dd2 inh: -16%[44.1 µM]

Results for COc1ccc(-c2ccccc2)cc1N1C(=O)[C@@H]2C[C@H]1CN2C(=O)CNC(N)=O ?
Pf Dd2 inh: 0%

Results for COC[C@@H]1CN(C(=O)c2ncccc2C)C[C@H]1c1ccncc1 ?
Pf Dd2 inh: -13%

Results for Cc1noc(-c2cccc(OC3CN(C(=O)Cc4ccccc4)C3)c2)n1 ?
Pf Dd2 inh: 3%[5.79 µM]

How did CC(C)CNC(=O)CCC1CCN(S(=O)(=O)c2ccccc2F)CC1 do in these assays?
Pf Dd2 inh: -24%

How did COc1ccccc1C(=O)Nc1c(C(=O)Nc2cc(Cl)ccc2C)sc2nc(C)cc(C)c12 do in these assays?
Pf Dd2 inh: 2%

Results for Cc1c(CC(=O)N2CCC(C#N)CC2)c2c(n1Cc1ccccc1)CCCC2=O ?
Pf Dd2 inh: -22%

Results for Cc1ccc(NC(=O)Cn2c(=O)n(Cc3ccco3)c(=O)c3ccc(C(=O)NC4CCCC4)cc32)c(C)c1 ?
Pf Dd2 inh: 1%

What do the screens show for `COCCNC(=O)c1nc2nc(-c3ccccc3)c(Cl)cc2n1C`?
Pf Dd2 inh: inactive

How did COc1ccc(N2CC(C(=O)N3CCC(C(=O)N4CCOCC4)C3)NC2=O)cc1 (stereo not given) do in these assays?
Pf Dd2 inh: 9%

How did CCOC(=O)c1c(C)oc2ncnc(Nc3ccc(CC)cc3)c12 do in these assays?
Pf Dd2 inh: inactive

How did COc1ccc(C(=O)N2CCCn3nc(C)c(-c4ccccc4-c4ccccc4)c32)cc1 do in these assays?
Pf Dd2 inh: 10µM*

Results for CCOC(=O)c1ccc(NC(=O)c2cnn(-c3ccc(C)cc3C)c2C2CCN(C(=O)OC(C)(C)C)CC2)cc1 ?
Pf Dd2 inh: 13µM*

How did c1ccc(Nc2cc3c(cn2)CN(Cc2ccn[nH]2)CCN3)cc1 do in these assays?
Pf Dd2 inh: inactive

What do the screens show for `Cc1ccc(CNC(=O)c2oc3ccc(S(=O)(=O)N4CCCC(C)C4)cc3c2C)cc1` (stereo not given)?
Pf Dd2 inh: 10µM*

Results for O=C(c1ccccc1F)N1CCn2c(nnc2[C@@H]2C[C@@H](O)CN2Cc2cccnc2)C1 ?
Pf Dd2 inh: 35%

How did COc1cccc(F)c1C(=O)N1C[C@@H](CN2CCOCC2)[C@@H](CO)C1 do in these assays?
Pf Dd2 inh: -2%

How did N[C@H]1CN(C(=O)c2ccc(Cn3cnnn3)cc2)C[C@@H]1C1CC1 do in these assays?
Pf Dd2 inh: -9%

Results for CC1=C(C(N)=O)C(c2ccccc2F)n2nc(-c3ccc(Cl)cc3)nc2N1 (stereo not given) ?
Pf Dd2 inh: -13%

Results for O=C(Cn1ncc2c3ccccc3n(Cc3ccc(Cl)cc3)c2c1=O)NCc1ccccn1 ?
Pf Dd2 inh: -22%

Results for Cc1ccc(NC(=O)Nc2nc3c(s2)CCCCCC3)cc1C ?
Pf Dd2 inh: -19%

Results for Cc1noc(-c2ccn3c(CNC(=O)c4ccccc4Cl)nnc3c2)n1 ?
Pf Dd2 inh: 0.28µM*

How did CCCn1c(C)cnc1CC1CCN(C(=O)c2ccc(OC)cc2OC)CC1 do in these assays?
Pf Dd2 inh: inactive

Results for COc1ccccc1N1CCN(C(=O)CSc2nc(C)cc(=O)[nH]2)CC1 ?
Pf Dd2 inh: 54%

How did Cc1cccc(CN2CCN(Cc3nc(-c4cccs4)oc3C)CC2CCO)n1 (stereo not given) do in these assays?
Pf Dd2 inh: 11µM*

Results for COc1ccc(CCC(=O)N2CCCN(C)c3ccccc32)cc1 ?
Pf Dd2 inh: -15%

What do the screens show for `Cc1nc2cccnc2n1CC1CCCN(C(=O)Nc2cccc(Cl)c2)C1` (stereo not given)?
Pf Dd2 inh: inactive

How did COc1ccc(CNC(=O)C[C@@H]2C[C@H]3O[C@H](CNC(=O)NC(C)C)[C@@H](O)[C@H]3O2)cc1 do in these assays?
Pf Dd2 inh: -11%[44.1 µM]

What do the screens show for `O=C1N(C2CCOCC2)C[C@H]2CN(Cc3cccc(Cl)c3)CCN12`?
Pf Dd2 inh: inactive

How did CCCNc1cc(N2CCC(CCC(=O)NCC3CC3)CC2)ncn1 do in these assays?
Pf Dd2 inh: inactive

Results for Fc1ccc(-c2cnc3n2C[C@H](CN(Cc2ccccc2)Cc2ccccc2)OC3)cc1 ?
Pf Dd2 inh: 6.3µM*

How did CC(C)c1nnc(C2CN(C(=O)C3CCCC3)CC23CCOCC3)o1 (stereo not given) do in these assays?
Pf Dd2 inh: 22%

Results for COc1cc(CNCCc2ccc(F)cc2)ccc1OCC(O)CN1CCSCC1 (stereo not given) ?
Pf Dd2 inh: -18%

How did Cn1nc(C(=O)N2CCOCCNC(=O)CC2)c2ccccc21 do in these assays?
Pf Dd2 inh: -1%
